From PubChem BioAssay (NCI)
This is part of a sample that, as a whole, favours compounds with a hit. Of some 83,000 tested, about 20% had one in any assay.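 A percent growth of 40 corresponds to 60% growth inhibition; 0 means no net growth; -100 means all cells died. Active threshold: below 10.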 Active and inactive are the calls of the source.

Columns and labels:
Test in all cases: NCI-60 one-dose screen, 48 h (100 = growth as untreated, 0 = no growth, -100 = all killed)
Settings in all cases: 10 µM unless noted
DU-145 prostate = system: DU-145 prostate
K-562 leukemia = system: K-562 leukemia
MALME-3M melanoma = system: MALME-3M melanoma
MDA-MB-231 breast = system: MDA-MB-231 breast
RXF 393 renal = system: RXF 393 renal
SF-268 CNS = system: SF-268 CNS
SF-295 CNS = system: SF-295 CNS
SF-539 CNS = system: SF-539 CNS
UACC-257 melanoma = system: UACC-257 melanoma
M14 melanoma = system: M14 melanoma
HCT-15 colon = system: HCT-15 colon
HT29 colon = system: HT29 colon
SNB-75 CNS = system: SNB-75 CNS
SNB-19 CNS = system: SNB-19 CNS
U251 CNS = system: U251 CNS
PC-3 prostate = system: PC-3 prostate
SK-MEL-5 melanoma = system: SK-MEL-5 melanoma
UACC-62 melanoma = system: UACC-62 melanoma
LOX IMVI melanoma = system: LOX IMVI melanoma
SK-MEL-28 melanoma = system: SK-MEL-28 melanoma

Measured: growth

N#Cc1c2c(c(N)[nH]c1=O)C(=O)NC2(O)c1ccccc1 (stereo not given)
inactive: DU-145 prostate 105% | K-562 leukemia 98.7% | MALME-3M melanoma 87.1% | MDA-MB-231 breast 112% | RXF 393 renal 103% | SF-268 CNS 105% | SF-295 CNS 100% | SF-539 CNS 104% | UACC-257 melanoma 96.7% | M14 melanoma 100% | HCT-15 colon 106% | HT29 colon 97% | SNB-75 CNS 106% | SNB-19 CNS 114% | U251 CNS 101% | PC-3 prostate 102% | SK-MEL-5 melanoma 98.6% | UACC-62 melanoma 107% | LOX IMVI melanoma 98.5% | SK-MEL-28 melanoma 114%

Nc1ncnc2c1c(-c1ccc(Oc3ccccc3)cc1)nn2C[C@H]1SSC[C@H]1O
active: DU-145 prostate -22.6% | K-562 leukemia -16.9% | MDA-MB-231 breast 9.82% | RXF 393 renal -4.66% | UACC-257 melanoma 1.69% | M14 melanoma -66.7% | HT29 colon -59.1% | SNB-75 CNS 3.26% | SK-MEL-5 melanoma -92.5% | UACC-62 melanoma -48.8% | LOX IMVI melanoma -57.7% | SK-MEL-28 melanoma -16.3%
inactive: MALME-3M melanoma 13.9% | SF-268 CNS 20.1% | SF-295 CNS 20.7% | SF-539 CNS 10% | HCT-15 colon 26.6% | SNB-19 CNS 45.9% | U251 CNS 21.1% | PC-3 prostate 50.7%

NS(=O)(=O)c1ccc(Nc2nc(O)c(/C=C3\C=Nc4ccccc43)s2)cc1
inactive: DU-145 prostate 110% | K-562 leukemia 101% | MALME-3M melanoma 92.7% | MDA-MB-231 breast 87.9% | RXF 393 renal 111% | SF-268 CNS 106% | SF-295 CNS 102% | SF-539 CNS 98.1% | UACC-257 melanoma 88.7% | M14 melanoma 103% | HCT-15 colon 107% | HT29 colon 114% | SNB-75 CNS 93.7% | SNB-19 CNS 91.6% | U251 CNS 94.6% | PC-3 prostate 92.1% | SK-MEL-5 melanoma 101% | UACC-62 melanoma 82.6% | LOX IMVI melanoma 97.3% | SK-MEL-28 melanoma 110%

COc1cc(NC(C)CCCN2C(=O)c3ccccc3C2=O)c2nccc(C)c2c1OC (stereo not given)
inactive: DU-145 prostate 124% | K-562 leukemia 60.9% | MALME-3M melanoma 81.2% | MDA-MB-231 breast 84.7% | RXF 393 renal 106% | SF-268 CNS 104% | SF-295 CNS 119% | SF-539 CNS 119% | UACC-257 melanoma 106% | M14 melanoma 135% | HCT-15 colon 102% | HT29 colon 107% | SNB-75 CNS 102% | SNB-19 CNS 109% | U251 CNS 101% | PC-3 prostate 58.6% | SK-MEL-5 melanoma 69.5% | UACC-62 melanoma 84% | LOX IMVI melanoma 82.8% | SK-MEL-28 melanoma 113%

CCN1CCN(Cc2ccc(NC(=O)Nc3cccc(-n4ccc5c(NC(=O)c6ccccc6)nccc54)c3)cc2C(F)(F)F)CC1
inactive: DU-145 prostate 88.8% | K-562 leukemia 49.3% | MALME-3M melanoma 64% | MDA-MB-231 breast 82% | RXF 393 renal 79.5% | SF-268 CNS 85.3% | SF-295 CNS 55.7% | SF-539 CNS 81.1% | UACC-257 melanoma 73.9% | M14 melanoma 76% | HCT-15 colon 77% | HT29 colon 75.1% | SNB-75 CNS 80.2% | SNB-19 CNS 89.8% | U251 CNS 76.3% | PC-3 prostate 66.4% | SK-MEL-5 melanoma 43.1% | UACC-62 melanoma 68% | LOX IMVI melanoma 85% | SK-MEL-28 melanoma 82.8%

O=C(Nc1cccc([N+](=O)[O-])c1)Nc1cccc([N+](=O)[O-])c1
inactive: DU-145 prostate 42.2% | K-562 leukemia 15.3% | MALME-3M melanoma 66.9% | MDA-MB-231 breast 88.1% | RXF 393 renal 99.4% | SF-268 CNS 82.6% | SF-295 CNS 34.6% | SF-539 CNS 74.9% | UACC-257 melanoma 68.1% | M14 melanoma 44.6% | HCT-15 colon 24.6% | HT29 colon 40.9% | SNB-75 CNS 107% | SNB-19 CNS 52% | U251 CNS 50.8% | PC-3 prostate 12.7% | SK-MEL-5 melanoma 55% | UACC-62 melanoma 29.9% | LOX IMVI melanoma 51.3% | SK-MEL-28 melanoma 60.3%

CN1CCN(Cn2nc(-c3cc(F)c(Cl)cc3Cl)n(/N=C/c3ccc(N(C)C)cc3)c2=S)CC1
inactive: DU-145 prostate 87.3% | K-562 leukemia 22.4% | MALME-3M melanoma 63.4% | MDA-MB-231 breast 102% | RXF 393 renal 82.7% | SF-268 CNS 102% | SF-295 CNS 48.4% | SF-539 CNS 78.1% | UACC-257 melanoma 93.8% | M14 melanoma 37.3% | HCT-15 colon 100% | HT29 colon 99.5% | SNB-75 CNS 78.7% | SNB-19 CNS 71.5% | U251 CNS 95.2% | PC-3 prostate 76.2% | SK-MEL-5 melanoma 79.7% | UACC-62 melanoma 79.4% | LOX IMVI melanoma 79.9% | SK-MEL-28 melanoma 82.1%

Cc1ccc(/C=C2/C(=O)Nc3cc(Cl)c(-c4csc(N)n4)cc32)cc1
active: K-562 leukemia 9.97%
inactive: DU-145 prostate 87.5% | MALME-3M melanoma 80.4% | MDA-MB-231 breast 46.8% | RXF 393 renal 76.4% | SF-268 CNS 71.8% | SF-295 CNS 70.8% | SF-539 CNS 81.6% | UACC-257 melanoma 94.7% | M14 melanoma 52.9% | HCT-15 colon 63.1% | HT29 colon 47.7% | SNB-75 CNS 52.4% | SNB-19 CNS 55.2% | U251 CNS 63.6% | PC-3 prostate 56.8% | SK-MEL-5 melanoma 40.8% | UACC-62 melanoma 50.7% | LOX IMVI melanoma 58.7% | SK-MEL-28 melanoma 82.7%

O=c1[nH]ccc2nc(N3CCC(O)CC3)nc(Nc3cccc(C(F)(F)F)c3)c12
inactive: DU-145 prostate 72% | K-562 leukemia 44.7% | MALME-3M melanoma 64.5% | MDA-MB-231 breast 88.3% | RXF 393 renal 54.4% | SF-268 CNS 67.1% | SF-295 CNS 96.8% | SF-539 CNS 80.4% | UACC-257 melanoma 16.3% | M14 melanoma 39.1% | HCT-15 colon 49.9% | HT29 colon 71.6% | SNB-75 CNS 87.1% | SNB-19 CNS 98.9% | U251 CNS 55.2% | PC-3 prostate 30.6% | UACC-62 melanoma 32% | LOX IMVI melanoma 56.2% | SK-MEL-28 melanoma 76.1%
active: SK-MEL-5 melanoma -55.9%

Oc1ccc(Cl)cc1Sc1cc(Cl)ccc1O
inactive: DU-145 prostate 98.9% | K-562 leukemia 93.3% | MALME-3M melanoma 86.2% | MDA-MB-231 breast 96.4% | RXF 393 renal 62% | SF-268 CNS 87.8% | SF-295 CNS 108% | SF-539 CNS 97.6% | UACC-257 melanoma 94.7% | M14 melanoma 95.8% | HCT-15 colon 92.9% | HT29 colon 102% | SNB-75 CNS 63.4% | SNB-19 CNS 95.1% | U251 CNS 93.9% | PC-3 prostate 89.6% | UACC-62 melanoma 58.8% | LOX IMVI melanoma 88.1% | SK-MEL-28 melanoma 52.5%
active: SK-MEL-5 melanoma -14.2%

CCc1cccc(-c2ccccc2)c1
inactive: DU-145 prostate 110% | K-562 leukemia 109% | MALME-3M melanoma 114% | MDA-MB-231 breast 114% | RXF 393 renal 130% | SF-268 CNS 108% | SF-295 CNS 107% | SF-539 CNS 97.6% | UACC-257 melanoma 99.1% | M14 melanoma 92.6% | HCT-15 colon 103% | HT29 colon 114% | SNB-75 CNS 105% | SNB-19 CNS 107% | U251 CNS 106% | PC-3 prostate 99% | SK-MEL-5 melanoma 111% | UACC-62 melanoma 103% | LOX IMVI melanoma 109% | SK-MEL-28 melanoma 120%

COc1ccc(-c2nn(-c3ccc(NC(=O)c4cc(Cl)cc(Cl)c4)cc3)cc2-c2ccncc2)cc1Cl
inactive: DU-145 prostate 76.6% | K-562 leukemia 12% | MALME-3M melanoma 89.9% | MDA-MB-231 breast 25.1% | SF-268 CNS 63.5% | SF-539 CNS 47.8% | UACC-257 melanoma 85% | M14 melanoma 42.9% | HCT-15 colon 21.7% | SNB-75 CNS 72.4% | SNB-19 CNS 82.8% | U251 CNS 39.2% | PC-3 prostate 47.9% | SK-MEL-5 melanoma 54.8% | UACC-62 melanoma 63.5% | LOX IMVI melanoma 22.9% | SK-MEL-28 melanoma 75.1%
active: RXF 393 renal -66.8% | SF-295 CNS -28.5% | HT29 colon 8.22%

Cc1cccc[n+]1CCC[n+]1ccccc1C
inactive: DU-145 prostate 111% | K-562 leukemia 103% | MALME-3M melanoma 105% | MDA-MB-231 breast 115% | RXF 393 renal 111% | SF-268 CNS 107% | SF-295 CNS 103% | SF-539 CNS 98.9% | UACC-257 melanoma 111% | M14 melanoma 89.4% | HCT-15 colon 96.7% | HT29 colon 94.1% | SNB-75 CNS 103% | SNB-19 CNS 111% | U251 CNS 101% | PC-3 prostate 95.4% | SK-MEL-5 melanoma 101% | UACC-62 melanoma 109% | LOX IMVI melanoma 96.9% | SK-MEL-28 melanoma 103%

O=C(Nc1ccc(-n2cc(-c3ccncc3)c(-c3ccc(O)c(Cl)c3)n2)cc1)c1cc(Cl)cc(Cl)c1
active: MDA-MB-231 breast -54.1% | RXF 393 renal -80.2% | SF-295 CNS -11.1% | M14 melanoma -40.4% | HT29 colon -19.5% | SK-MEL-5 melanoma 2.65% | LOX IMVI melanoma 1.16%
inactive: DU-145 prostate 38.9% | K-562 leukemia 11.5% | MALME-3M melanoma 34% | SF-268 CNS 49.4% | SF-539 CNS 12.8% | UACC-257 melanoma 66.9% | HCT-15 colon 11.2% | SNB-75 CNS 60.6% | SNB-19 CNS 50% | U251 CNS 26.8% | PC-3 prostate 35.6% | UACC-62 melanoma 65.9% | SK-MEL-28 melanoma 53.4%

FC(F)(F)c1cccc([Si](F)(c2cccc(C(F)(F)F)c2)c2cccc(C(F)(F)F)c2)c1
inactive: DU-145 prostate 94% | K-562 leukemia 62.2% | MALME-3M melanoma 106% | MDA-MB-231 breast 80.4% | RXF 393 renal 87.6% | SF-268 CNS 84% | SF-295 CNS 69.2% | SF-539 CNS 101% | UACC-257 melanoma 81.3% | M14 melanoma 86.1% | HCT-15 colon 72.1% | HT29 colon 59.3% | SNB-75 CNS 80.4% | SNB-19 CNS 77.7% | U251 CNS 72.1% | PC-3 prostate 24.2% | SK-MEL-5 melanoma 84.2% | UACC-62 melanoma 68.4% | LOX IMVI melanoma 72.9% | SK-MEL-28 melanoma 85.8%
